Assay results: publication PMC4336329 (PLoS ONE, 2015)
Among all 310,000 compounds or so, about 14,000 (4.5%) showed an effect of 50% or more. The effect is printed as a negative number. Shown is part of a subset that was picked to be rich in strong results.

biological target: human ether-à-go-go-related gene (hERG) potassium channel (human, UniProt Q12809); assay: primary screen, population patch clamp on CHO cells stably expressing hERG; higher = less effect of the substance
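Further: peak tail current of the secondary pulse compared with the same well before compound.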

Chain of human ether-à-go-go-related gene (hERG) potassium channel (Q12809 whole entry, looked up): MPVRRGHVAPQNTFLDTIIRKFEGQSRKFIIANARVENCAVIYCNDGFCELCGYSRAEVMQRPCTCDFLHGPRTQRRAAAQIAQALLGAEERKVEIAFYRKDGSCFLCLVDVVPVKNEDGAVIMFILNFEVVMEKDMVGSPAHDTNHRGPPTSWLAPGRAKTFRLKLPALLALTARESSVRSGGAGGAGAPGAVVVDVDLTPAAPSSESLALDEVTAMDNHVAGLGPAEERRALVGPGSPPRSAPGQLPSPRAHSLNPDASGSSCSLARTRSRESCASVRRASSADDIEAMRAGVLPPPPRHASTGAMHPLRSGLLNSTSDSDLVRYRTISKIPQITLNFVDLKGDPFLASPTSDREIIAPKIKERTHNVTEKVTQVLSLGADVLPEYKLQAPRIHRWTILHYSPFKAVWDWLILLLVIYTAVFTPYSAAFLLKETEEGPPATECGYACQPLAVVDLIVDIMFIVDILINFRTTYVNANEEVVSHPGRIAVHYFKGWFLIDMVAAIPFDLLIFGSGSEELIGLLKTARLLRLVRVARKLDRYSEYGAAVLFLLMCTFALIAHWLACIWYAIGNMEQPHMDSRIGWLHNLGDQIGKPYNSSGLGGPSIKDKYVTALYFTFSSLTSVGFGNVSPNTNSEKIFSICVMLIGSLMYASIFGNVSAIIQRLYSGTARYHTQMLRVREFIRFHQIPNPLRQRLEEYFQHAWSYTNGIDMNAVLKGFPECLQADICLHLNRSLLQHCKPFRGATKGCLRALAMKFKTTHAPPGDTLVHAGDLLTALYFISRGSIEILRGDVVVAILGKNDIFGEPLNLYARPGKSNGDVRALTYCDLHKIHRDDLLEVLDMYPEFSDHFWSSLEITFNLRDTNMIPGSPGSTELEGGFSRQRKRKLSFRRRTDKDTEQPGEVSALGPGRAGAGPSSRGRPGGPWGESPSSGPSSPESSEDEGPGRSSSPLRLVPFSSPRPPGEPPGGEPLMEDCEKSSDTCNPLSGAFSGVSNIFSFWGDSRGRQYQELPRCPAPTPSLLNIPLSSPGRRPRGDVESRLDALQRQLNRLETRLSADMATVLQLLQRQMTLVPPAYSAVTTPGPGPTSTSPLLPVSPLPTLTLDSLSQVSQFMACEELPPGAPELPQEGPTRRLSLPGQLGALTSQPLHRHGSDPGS

Row | Compound | hERG current change (%, negative = inhibition) at 10uM [%]
1 | Clc1ccccc1/C=C/c1nc(-c2cccnc2)no1 | 6.16
2 | Cn1ccc(C(=O)NC(=S)N2CCSCC2)n1 | 9.2
3 | CN1CCN(C(c2cccnc2)c2ccc3cccnc3c2O)CC1 (stereo not drawn) | -4.29
4 | Cc1ccc(N/C=C/C(=O)C(C)(C)C)c(O)c1 | -5.33
5 | COc1ccc(N2CCN(C(=O)CCNS(=O)(=O)c3ccc(Br)s3)CC2)cc1 | -50.6
6 | CCOC(=O)C1C(c2ccc(O)cc2)NC(=O)NC1(O)C(F)(F)F (stereo not drawn) | 2.48
7 | Cn1c(Cl)c(/C=N/OC(=O)c2ccc(Cl)cc2)c2ccccc21 | -5.13
8 | C/C(=N\NC(=O)c1ccncc1)c1cc2ccccc2o1 | -20.5
9 | O=C1C2CCCN2C(=O)N1CCN1CCN(c2ccccc2)CC1 (stereo not drawn) | -8
10 | O=C(C[n+]1cc(-c2ccc(Cl)cc2)n2c1CCC2)Nc1nc(-c2ccccc2)cs1.[Cl-] | -0.843
11 | Cc1ccc(-c2nn(-c3cccc(F)c3)cc2CN(Cc2nccn2C)C(C)C)o1 | -21.4
12 | COc1ccc(OC)c(N/C(N)=N/c2nc(C)cc(C)n2)c1 | -50.1
13 | COc1cccc(/C=N/NC(=O)C(C)n2nnc3ccccc32)c1 (stereo not drawn) | -1.1
14 | COc1ccc(C(=O)CC(=O)C(=O)Nc2ccc(OC)c(Cl)c2)cc1 | 12.9
15 | O=C(NCCCN1CCCC1)c1ccc(CSCc2cccc(Cl)c2)o1 | -61.8
16 | COCC(C)NCc1ccc(C)cc1C (stereo not drawn) | -14.3
17 | CSc1ccc(S(=O)(=O)N2CCC(C(=O)Nc3ccccc3C(F)(F)F)CC2)cc1 | 7.69
18 | CC(C)C[C@H](NC(=O)c1nc[nH]c1C(=O)NCc1ccc(CNC(=O)OC(C)(C)C)cc1)C(=O)OCc1ccccc1 | 2.91
19 | Cc1ccccc1NC(=O)CCN1CCN(C/C=C/c2ccccc2)CC1 | -78.9
20 | O=C(c1ccc(F)cc1)N1CCC2(CC1)OCCO2 | 19
21 | CCN(CC)CCCN=Cc1c(O)n(CCc2ccc(F)cc2)c(=O)[nH]c1=O | -56.1

Row | Compound | hERG current change (%, negative = inhibition) at 10uM [%]
22 | CCC1CCCCN1C(=O)C(=O)c1cn(CC(=O)N(CC)CC)c2ccccc12 (stereo not drawn) | 21
23 | Cc1ccc(CNC(=O)CCC2CCCN(Cc3cc4ccccc4o3)C2)o1 (stereo not drawn) | -69.2
24 | CC(C)C(=O)NNC(=O)c1c(O)c2ccccc2[nH]c1=O | 10.3
25 | CCOC(=O)c1c(C)[nH]c(N=Nc2ccc(OC)cc2)c1C | -0.496
26 | Cc1ccc(S(=O)(=O)NCCNc2ccc([N+](=O)[O-])cc2)cc1 | -22.8
27 | CC(C)CN(CC(C)C)C(=O)COc1ccccc1C(N)=O | 7.55
28 | Cc1cccc2cc(CN(CCN3CCCC3)C(=O)NC3CCCCC3)c(=O)[nH]c12 | -57
29 | COc1ccc(CCNC(=O)CSCc2ccc([N+](=O)[O-])cc2)cc1OC | -37.5
30 | COc1ccc(N2CCN(C(=O)c3ccc(CS(=O)(=O)c4ccc(OC)cc4)o3)CC2)cc1 | -64.7
31 | COc1cc2ccccc2cc1C(=O)NCCCN1CCOCC1 | -5.9
32 | CN(C)c1ccc(P(=O)(COc2ccc([N+](=O)[O-])cc2)c2ccc(N(C)C)cc2)cc1 | -41.9
33 | CC(=O)Nc1cccc(C(=O)NC(C)c2ccc(-n3ccnc3)cc2)c1 (stereo not drawn) | -0.474
34 | CN(C(=O)CN1C(=O)C2C3CC(C(Br)C3Br)C2C1=O)C1CCCCC1 (stereo not drawn) | -8.93
35 | COc1ccc(-c2sc(Nc3ccccc3)n[n+]2-c2ccccc2)cc1Br.[Cl-] | -48.7
36 | O=C(c1ccco1)N1CCN(c2ccc(Cl)cc2)CC1 | -40.7
37 | Cc1nc2sc(C)c(C)c2c(=O)[nH]1 | 13.7
38 | CC(CC(=O)N(C)CC(=O)Nc1ccc(N2CCOCC2)cc1)c1ccccc1 (stereo not drawn) | -13.3
39 | O=C1C2C(C(=O)N1c1nccs1)C1C=CC2C12CC2 (stereo not drawn) | -8.95
40 | O=C(Oc1ccccc1)Oc1ccc2c(c1)oc(=O)c1ccccc12 | 16.9
41 | Cc1ccc(S(=O)(=O)N(CC(O)CN2C(=O)NC(C)(C)C2=O)c2ccccc2)cc1 (stereo not drawn) | -37.7
42 | O=C(Nc1ccc2c(c1)OCO2)C1CCN(S(=O)(=O)c2ccc3c(c2)OCCO3)CC1 | 7.45

Row | Compound | hERG current change (%, negative = inhibition) at 10uM [%]
43 | CC(C)C(c1nnnn1Cc1ccccc1)N1CCN(Cc2ccc3c(c2)OCO3)CC1 (stereo not drawn) | -52
44 | COc1cc2nc(Nc3cccc(F)c3)nc(N)c2cc1OC.Cl | -17.7
45 | CCc1ccc(NC(=O)CCNS(=O)(=O)c2cccc3nsnc23)cc1 | -14.9
46 | O=C(C1CCN(Cc2nc(-c3ccc(Cl)cc3)no2)CC1)N1CCOCC1 | -61.9
47 | NS(=O)(=O)c1ccc(NCc2cc(Cl)ccc2OCc2ccc(F)cc2)cc1 | 3.36
48 | Br.Cc1ccc(C(=O)Cn2c(=N)n(N)c3ccccc32)cc1 | -14.7
49 | CC(=O)N1c2ccc(S(=O)(=O)NC(CC(=O)O)c3ccc(Br)cc3)cc2CC1C (stereo not drawn) | 22.3
50 | Cl.O=C(COc1ccccc1)N1CCN(CC(O)COc2ccccc2)CC1 (stereo not drawn) | -50.8
51 | Cc1ccc(C2(C)NC(=O)N(CC(=O)N3CCN(S(=O)(=O)c4cccs4)CC3)C2=O)cc1 (stereo not drawn) | -31.9
52 | O=C(Nc1cccnc1)c1sc(Nc2ccccc2F)nc1-c1ccccc1 | 20.5
53 | COCCCN(Cc1cccs1)S(=O)(=O)c1c[nH]c(C(=O)OC)c1 | -8.01
54 | COc1ccc(C)cc1NC(=O)CN1CCN(c2ccc(F)cc2)CC1 | -50.4
55 | Cc1cccc(C)c1NC(=O)CN(C)CC(=O)Nc1ccccc1Oc1ccccc1 | 11.3
56 | OCCNc1c2c(nc3ccccc13)CCCC2 | -39
57 | COc1ccccc1C(=O)NNC(=O)c1ccccc1Br | 23
58 | Cn1c2ccccc2c(=O)c2ccc(C#CC3(O)CCCCC3)cc21 | 1.63
59 | O=C(/C=C/c1ccccc1Cl)NCCCn1ccnc1 | -17
60 | Cc1ccc(SC[C@H](c2ccccc2)N2CCN(CCc3ccccc3)CCC2=O)cc1 | -74.7
61 | Cc1ccc(-c2nc(CSCC(=O)NCc3cccnc3)c(C)o2)cc1 | -15.3
62 | O=C(NCCc1nnc2ccc(NCc3ccccc3Cl)nn12)c1ccccc1 | 10.4
63 | O=C(COc1ccc2c3c(c(=O)oc2c1)CCC3)N1CCN(c2ccccc2)CC1 | -12.6
